This passage reports Potency and outcome results from PubChem BioAssay (NCATS).

Assay [1] in a line: qHTS for differential inhibitors of proliferation of Plasmodium falciparum line D10 (AID 1877;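 note: parasites grown with compound for 72 h before DNA staining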; note: potency is the fitted concentration of half-maximal effect). (In general: qHTS replaces the single test concentration by a dilution series.)
Assay [2] in a line: qHTS for differential inhibitors of proliferation of Plasmodium falciparum line Dd2 (AID 1882). Note: nearly all actives have a fitted effect of over 65% in size. Note: potency is the fitted concentration of half-maximal effect. Conditions: Potency: Plasmodium falciparum Dd2 proliferation inhibition. The method, boiled down: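 SYBR Green DNA fluorescence (ex 485, em 535 nm) after overnight lysis quantifies parasite growth; compound exposure lasted 72 h at 37 C on infected red cells at 2.5% hematocrit, 0.3% parasitemia (final). Artemisinin 0.29 uM and vehicle wells define normalization.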

Assay [3] can be described thus: qHTS for differential inhibitors of proliferation of Plasmodium falciparum line W2 (AID 1883).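 Note: parasites grown with compound for 72 h before lysis and staining.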 Note: potency is the fitted concentration of half-maximal effect. Conditions: Potency: Plasmodium falciparum W2 proliferation inhibition.
Assay [4] is described as follows: qHTS for differential inhibitors of proliferation of Plasmodium falciparum line HB3 (AID 1886).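 Note: parasites grown with compound for 72 h before SYBR Green readout.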 Note: potency is the fitted concentration of half-maximal effect. Conditions: Potency: Plasmodium falciparum HB3 proliferation inhibition.
The target of assay [5] is Ferritin light chain (Equus caballus) (UniProt P02791). The assay can be described thus: qHTS Validation Assay for Identification of Novel General Anesthetics (AID 2323). Note: series mostly up to about 77 µM. An outline of the steps: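 Competitive displacement of the profluorescent anesthetic 1-AMA (50% saturated, PBS) from 10 uM apoferritin, 10 min, room temperature. Activity is normalized 380/535 nm fluorescence; concentration-response fitted with a four-parameter Hill equation.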

Assay [6] deals with ATP-dependent DNA helicase Q1 (Homo sapiens) (UniProt P46063). The assay can be described thus: qHTS Validation Assay for Inhibitors of RecQ-Like Dna Helicase 1 (RECQ1) (AID 2353). An outline of the steps:
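RECQ1T1 50 nM; forked duplex (20 bp + 30-nt ss tails) 200 nM, ATP 2 mM final; pH 8.0, 2 mM MgCl2, 2.5 ug/ml poly(dI-dC); 15 min compound preincubation; discontinuous kinetic read over 2 h at RT.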

The target in assay [7] is RecQ-like DNA helicase BLM (Homo sapiens) (UniProt P54132). The assay can be described thus: qHTS Validation Assay for Inhibitors of Bloom's syndrome helicase (BLM) (AID 2364). The method, boiled down: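 Forked 20-bp duplex substrate (200 nM, TAMRA/BHQ-2) plus 2 mM ATP added after 15 min compound preincubation with 50 nM enzyme, pH 8.0, poly(dI-dC) 2.5 ug/ml. Strand separation followed by fluorescence (525/598 nm) over 2 h, normalized to enzyme-free and DMSO controls.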

A short description of assay [8]: qHTS Assay for Modulators of Human Peripheral Myelin Protein 22 (PMP22) Expression/Activity (AID 1967; active = well fitted curve in the direction sought with a large enough effect in the signal ratio; the % refers to the signal ratio). The method, boiled down: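 Readout is the corrected green/red luminescence ratio after 24 h compound exposure, normalised to untreated cells (0%). Engineered MSC80 mouse Schwann cells express green luciferase from the mouse Pmp22 promoter and red luciferase from EF-alpha as internal control.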

SMILES strings stand for the structures. Inconclusive results are not listed. The source made the active and inactive calls. Unless noted, calls come from the whole dose curve; as a rule, active = well fitted curve in the direction sought with a large enough effect; inconclusive = small, poorly fitted or top-dose-only effect, or another doubt; inactive = no such curve, though single readings can be large; an effect the other way counts as inactive or inconclusive. Residues, ends and D or L forms follow the SMILES beside them. *: point of attachment. Cbz = O=C(OCc1ccccc1)*

Chain of ATP-dependent DNA helicase Q1 (Homo sapiens) (P46063 whole entry, looked up): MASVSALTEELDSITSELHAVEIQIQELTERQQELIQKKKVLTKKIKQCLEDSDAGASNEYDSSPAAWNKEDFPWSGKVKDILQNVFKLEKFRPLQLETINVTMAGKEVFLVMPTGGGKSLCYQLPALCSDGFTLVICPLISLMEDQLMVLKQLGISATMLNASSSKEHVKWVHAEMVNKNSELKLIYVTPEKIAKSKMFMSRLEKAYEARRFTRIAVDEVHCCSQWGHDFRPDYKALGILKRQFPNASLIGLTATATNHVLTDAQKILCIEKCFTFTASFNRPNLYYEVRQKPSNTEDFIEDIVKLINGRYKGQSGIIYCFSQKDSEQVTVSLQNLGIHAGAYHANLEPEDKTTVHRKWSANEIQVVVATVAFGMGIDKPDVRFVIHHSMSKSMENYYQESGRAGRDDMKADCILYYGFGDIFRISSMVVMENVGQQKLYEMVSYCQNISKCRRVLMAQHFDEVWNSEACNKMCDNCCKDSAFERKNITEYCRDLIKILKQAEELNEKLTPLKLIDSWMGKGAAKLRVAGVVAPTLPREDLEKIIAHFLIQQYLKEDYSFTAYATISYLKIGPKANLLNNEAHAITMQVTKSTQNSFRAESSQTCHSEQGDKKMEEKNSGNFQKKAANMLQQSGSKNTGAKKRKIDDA
Chain of Ferritin light chain (Equus caballus) (P02791 2-175 limits assumed): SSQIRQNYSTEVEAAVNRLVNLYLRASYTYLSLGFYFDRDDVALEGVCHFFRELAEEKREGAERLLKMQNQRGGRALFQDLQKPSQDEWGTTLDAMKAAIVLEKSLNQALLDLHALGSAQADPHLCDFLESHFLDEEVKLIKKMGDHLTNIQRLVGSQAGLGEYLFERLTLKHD
Chain of RecQ-like DNA helicase BLM (Homo sapiens) (P54132 whole entry, looked up): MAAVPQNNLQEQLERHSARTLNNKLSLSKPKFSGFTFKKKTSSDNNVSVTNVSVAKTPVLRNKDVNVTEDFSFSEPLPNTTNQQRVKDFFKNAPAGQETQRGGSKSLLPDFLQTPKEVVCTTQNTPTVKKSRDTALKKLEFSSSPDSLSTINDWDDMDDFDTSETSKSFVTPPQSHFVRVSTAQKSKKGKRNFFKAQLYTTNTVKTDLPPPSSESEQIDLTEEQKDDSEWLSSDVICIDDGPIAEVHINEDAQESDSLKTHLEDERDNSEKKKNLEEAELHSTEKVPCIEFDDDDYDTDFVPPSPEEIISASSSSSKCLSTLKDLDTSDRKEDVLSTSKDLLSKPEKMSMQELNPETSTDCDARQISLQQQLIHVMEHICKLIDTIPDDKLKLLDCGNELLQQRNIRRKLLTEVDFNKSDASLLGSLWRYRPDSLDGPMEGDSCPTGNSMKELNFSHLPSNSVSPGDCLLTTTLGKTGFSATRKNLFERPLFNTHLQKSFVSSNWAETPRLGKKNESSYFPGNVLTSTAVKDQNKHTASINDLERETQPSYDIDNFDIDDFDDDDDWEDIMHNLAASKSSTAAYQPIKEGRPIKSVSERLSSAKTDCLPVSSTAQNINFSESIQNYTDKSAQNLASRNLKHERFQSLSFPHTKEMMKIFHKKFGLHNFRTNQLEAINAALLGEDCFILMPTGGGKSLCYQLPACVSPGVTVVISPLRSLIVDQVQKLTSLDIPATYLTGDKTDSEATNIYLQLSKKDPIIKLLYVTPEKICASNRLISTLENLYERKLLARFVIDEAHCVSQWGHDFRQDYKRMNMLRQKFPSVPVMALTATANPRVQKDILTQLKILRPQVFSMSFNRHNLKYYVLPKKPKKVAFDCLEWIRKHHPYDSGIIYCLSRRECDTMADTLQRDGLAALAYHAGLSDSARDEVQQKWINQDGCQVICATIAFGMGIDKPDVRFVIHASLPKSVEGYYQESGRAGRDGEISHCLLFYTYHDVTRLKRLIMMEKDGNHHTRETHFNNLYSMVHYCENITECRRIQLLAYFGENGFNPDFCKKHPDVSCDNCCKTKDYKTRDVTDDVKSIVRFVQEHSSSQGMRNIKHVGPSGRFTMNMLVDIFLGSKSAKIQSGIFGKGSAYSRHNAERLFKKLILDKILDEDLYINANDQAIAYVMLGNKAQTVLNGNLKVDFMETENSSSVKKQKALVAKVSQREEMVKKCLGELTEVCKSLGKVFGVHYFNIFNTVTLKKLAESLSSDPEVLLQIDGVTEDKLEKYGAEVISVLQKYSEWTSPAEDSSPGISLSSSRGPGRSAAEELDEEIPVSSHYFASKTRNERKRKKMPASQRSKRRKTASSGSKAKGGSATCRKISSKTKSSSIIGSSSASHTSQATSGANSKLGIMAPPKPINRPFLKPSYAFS

Turning to `N[C@@H](CCCC(=O)O)C(=O)O`, the Potency result in assay [1], in assay [2], in assay [3], in assay [4], in assay [5] and in assay [6] was “inactive” each time.
Turning to `CO/N=C(\C(=O)N[C@@H]1C(=O)N2C(C(=O)O)=C(CSc3nc(=O)c(O)nn3C)CSC12)c1csc(N)n1` (stereo partly specified), the Potency result in assay [1], in assay [2], in assay [3], in assay [4] and in assay [5] was “inactive” each time.
Take `Cc1cccc(C)c1OCC(N)C(C)C` (stereo unspecified): the Potency result in assay [1], in assay [4], in assay [5] and in assay [6] was “inactive” in each case. The Potency in assay [2] was 4.47 µM (active); in assay [3], 0.708 µM (active).
In the case of `C[C@@H](NCCc1ccc(O)cc1)[C@@H](O)c1ccc(O)cc1`, the Potency entry in assay [1], in assay [2], in assay [3], in assay [4], in assay [5] and in assay [6] was “inactive” in each case. For the same compound, the Potency result in assay [7] is “inactive”.
Take `CCn1c(=O)[nH]c2cc(Cl)c(Cl)cc21`: the Potency result in assay [1], in assay [2], in assay [3], in assay [4], in assay [5] and in assay [6] was “inactive” throughout.
Turning to `NC(=O)CNCCC(c1ccccc1)c1ccccc1`, the Potency entry in assay [1], in assay [4], in assay [5] and in assay [6] was “inactive” throughout. For the same compound, the figures for the Potency in assay [2] and in assay [3] were 4.47 µM (active) and 2.24 µM (active), respectively.
For the compound `NC(=O)c1ccccc1`, the Potency result in assay [1], in assay [2], in assay [3], in assay [4], in assay [5] and in assay [6] was “inactive” each time.
Regarding `CC(C)[C@H](NC(=O)OCc1ccccc1)C(=O)N[C@H](C=O)Cc1ccccc1` (Cbz-Val-Phe-aldehyde), the Potency is 8.91 µM (active) in assay [1], 4.47 µM (active) in assay [2], 2.82 µM (active) in assay [3] and 5.01 µM (active) in assay [4]. In addition, the Potency result in assay [5] and in assay [6] was “inactive” in each case.
With `O=c1ccn([C@@H]2O[C@H](COP(=O)(O)OP(=O)(O)O)[C@@H](O)[C@H]2O)c(=O)[nH]1`, the Potency result in assay [1], in assay [2], in assay [3], in assay [4], in assay [5] and in assay [6] was “inactive” in each case.
With `COc1ccc2c(c1)c(CC(=O)O)c(C)n2Cc1ccc(Cl)cc1`, the Potency is 14.1 µM (active) in assay [1], 8.91 µM (active) in assay [3] and 14.1 µM (active) in assay [4]. Further, the Potency result in assay [2], in assay [5], in assay [6] and in assay [7] was “inactive” each time.
In the case of `NC(N)=[N+]1CCc2ccccc2C1`, the Potency entry in assay [1], in assay [2], in assay [3], in assay [4], in assay [5] and in assay [6] was “inactive” throughout. The Potency entry in assay [7] is “inactive”.
For `CN1CCCC1CCOC(C)(c1ccccc1)c1ccc(Cl)cc1` (stereo unspecified), the Potency is 11.2 µM (active) in assay [1], 10 µM (active) in assay [2], 2.51 µM (active) in assay [3] and 5.01 µM (active) in assay [4]. The Potency entry in assay [5] and in assay [6] was “inactive” throughout.
Regarding `NCCCCN=C(N)N`, the Potency entry in assay [1], in assay [2], in assay [3], in assay [4], in assay [5] and in assay [6] was “inactive” in each case.
For the compound `NC1C=CC=C(C(=O)O)C1` (stereo unspecified), the Potency entry in assay [1], in assay [2], in assay [3], in assay [4], in assay [5] and in assay [6] was “inactive” each time.
As to `C[N+](C)(C)CC=O`, the Potency result in assay [1], in assay [2], in assay [3], in assay [4], in assay [5] and in assay [6] was “inactive” throughout.
Consider `CC(=O)[C@H]1CCC2C3CC=C4C[C@@H](OS(=O)(=O)O)CC[C@]4(C)C3CC[C@@]21C` (stereo partly specified), for which the Potency result in assay [1], in assay [2], in assay [3], in assay [4], in assay [5] and in assay [6] was “inactive” each time. In addition, in assay [7], the Potency result was “inactive”.
Consider `C=CCN1CCc2c(cc(O)c(O)c2Br)[C@@H](c2ccccc2)C1`, for which the Potency is 11.2 µM (active) in assay [1], 8.91 µM (active) in assay [2], 3.98 µM (active) in assay [3] and 7.08 µM (active) in assay [4]. Besides, the Potency result in assay [5] and in assay [6] was “inactive” throughout.
On to `c1ccc(CN2CCC3(CCCc4ccccc43)CC2)cc1`, for which the Potency in assay [1] is 12.6 µM (active); in assay [2], 11.2 µM (active); in assay [3] it was 4.47 µM (active); in assay [4], 7.94 µM (active). Also, the Potency entry in assay [5] and in assay [6] was “inactive” throughout.
`O=c1[nH]ccc2c(O)cccc12`: the Potency entry in assay [1], in assay [2], in assay [3], in assay [4], in assay [5] and in assay [6] was “inactive” in each case.
For `C=CCn1c(=O)c2c(nc(-c3ccc(S(=O)(=O)O)cc3)n2C)n(C)c1=O`, the Potency result in assay [1], in assay [2], in assay [3], in assay [4], in assay [5] and in assay [6] was “inactive” throughout.
In the case of `CC(C)NC[C@H](O)COc1ccc(CC(N)=O)cc1`, the Potency entry in assay [1], in assay [2], in assay [3], in assay [4], in assay [5] and in assay [6] was “inactive” throughout.
For `CCSC(=N)N`, the Potency entry in assay [1], in assay [2], in assay [4], in assay [5] and in assay [6] was “inactive” each time.
Take `O=C1C2C=CC=CC2=NC(=S)N1CCN1CCC(=C(c2ccc(F)cc2)c2ccc(F)cc2)CC1` (stereo unspecified): the Potency result in assay [1], in assay [2], in assay [5] and in assay [6] was “inactive” throughout. For the same compound, the Potency in assay [3] was 10 µM (active).
`N#CC(C#N)=C(N)/C(C#N)=C/c1ccc(O)cc1`: the Potency entry in assay [1], in assay [2], in assay [3], in assay [5] and in assay [6] was “inactive” throughout.
For `O=C(O)Cc1ccc(O)c(O)c1`, the Potency entry in assay [1], in assay [2], in assay [4], in assay [5] and in assay [6] was “inactive” in each case.
Regarding `Cc1cccc(C(=O)NCN2CCN(c3ccccc3C#N)CC2)c1`, the Potency entry in assay [1], in assay [2], in assay [4], in assay [5] and in assay [6] was “inactive” throughout.
With `N#Cc1cc2nc(O)c(O)nc2cc1[N+](=O)[O-]`, the Potency entry in assay [1], in assay [2], in assay [4] and in assay [6] was “inactive” in each case. In addition, the compound was called inactive in assay [8].
For `O=C(O)/C(=C/c1c(C(=O)O)[nH]c2cc(Cl)cc(Cl)c12)c1ccccc1`, the Potency entry in assay [1], in assay [2], in assay [4], in assay [5] and in assay [6] was “inactive” each time.
`COc1ccc(C(=O)NCc2cccnc2)cc1C(=O)NCc1cccnc1`: the Potency entry in assay [1], in assay [2], in assay [4], in assay [5] and in assay [6] was “inactive” in each case. In addition, in assay [8], the compound was called inactive.
With `COc1ccccc1N1CCN(CCCCN2C(=O)c3ccccc3C2=O)CC1`, the Potency result in assay [1], in assay [2], in assay [5], in assay [6] and in assay [7] was “inactive” each time. Moreover, the Potency in assay [3] was 3.55 µM (active).
As for `CCCc1c(-c2ccc(O)cc2)nn(-c2ccc(O)cc2)c1-c1ccc(O)cc1`, the Potency result in assay [1], in assay [2], in assay [4], in assay [5] and in assay [6] was “inactive” each time.
